Assay results taken from PubChem BioAssay (NCI).
The panel holds about 79,000 compounds, 15% with a hit somewhere; the sample as a whole holds those more often. The source made the active and inactive calls. Cut-off read from the data, not from the text of the source: active = growth inhibition above about 70%; inactive = the rest.

Experiments:
[1] = NCI Yeast Anticancer Drug Screen. Data for the wt1 strain (AID 149);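 note: 0% = growth of vehicle-treated wt1 cultures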; settings: S. cerevisiae wt1 strain (SPY 50644) growth inhibition, hits give high values
Summary of the method: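 Growth inhibition read against vehicle controls after compound exposure of the wt1 yeast strain.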

[2] = NCI Yeast Anticancer Drug Screen. Data for the rad50EPP+ strain (AID 151);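 note: 0% = growth of vehicle-treated control cultures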; settings: S. cerevisiae rad50 mutant strain, hits give high values
Summary of the method: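 In this screen, rad50EPP+ yeast were exposed to compounds. Growth inhibition was scored against vehicle-treated controls.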

[3] = NCI Yeast Anticancer Drug Screen. Data for the mgt1 strain (AID 153); settings: S. cerevisiae mgt1 mutant growth inhibition, hits give high values
Summary of the method: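 mgt1 strain exposed; growth vs vehicle control recorded as inhibition.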

[4] = NCI Yeast Anticancer Drug Screen. Data for the rad50 strain (AID 155);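 note: 0% = growth of vehicle-only cultures of the same strain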; settings: S. cerevisiae rad50 strain growth inhibition, hits give high values
Summary of the method: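 Readout: growth inhibition relative to vehicle-treated cultures. Compound exposure was carried out in a genetically defined yeast strain deficient in DNA damage repair.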

[5] = NCI Yeast Anticancer Drug Screen. Data for the mec2-1 strain (AID 157); settings: S. cerevisiae mec2-1 strain, hits give high values
Summary of the method: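 Vehicle-treated cultures served as reference for growth inhibition of compound-exposed mec2-1 yeast.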

[6] = NCI Yeast Anticancer Drug Screen. Data for the rad14 strain (AID 159);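 note: 0% = growth of vehicle-treated control cultures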; settings: S. cerevisiae rad14 strain growth inhibition, hits give high values
Summary of the method: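 Growth inhibition vs vehicle controls; genetically altered yeast strain (DNA damage repair defect) treated with test compounds.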

[7] = NCI Yeast Anticancer Drug Screen. Data for the sgs1 mgt1 strain (AID 161);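 note: 0% = growth of cultures given vehicle only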; settings: S. cerevisiae sgs1 mgt1 strain, hits give high values
Summary of the method: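 Inhibition of yeast growth, normalised to vehicle-treated controls, is reported for a strain bearing genetic alterations in DNA damage repair.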

[8] = NCI Yeast Anticancer Drug Screen. Data for the CLN2oe strain (AID 163);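 note: 0% = growth of vehicle-only control cultures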; settings: S. cerevisiae CLN2oe strain, hits give high values
Summary of the method: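 Inhibition relative to vehicle-treated yeast is reported. Cells: strain with genetic alteration in cell-cycle control, grown with compound.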

[9] = NCI Yeast Anticancer Drug Screen. Data for the cln2 rad14 strain (AID 165);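 note: 0% = growth equal to vehicle treated cultures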; settings: S. cerevisiae cln2 rad14 strain, hits give high values
Summary of the method: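 Each compound was tested on cln2 rad14 yeast. Inhibition of growth was calculated against vehicle-exposed controls.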

[10] = NCI Yeast Anticancer Drug Screen. Data for the bub3 strain (AID 167); settings: S. cerevisiae bub3 mutant strain, hits give high values
Summary of the method: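 Readout: yeast growth inhibition, expressed relative to vehicle-only wells. The test organism is a mutant strain from a panel with lesions in DNA repair or checkpoint genes.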

[11] = NCI Yeast Anticancer Drug Screen. Data for the mlh1 strain (AID 171);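 note: 0% = growth of vehicle-treated control cultures of the same strain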; settings: S. cerevisiae mlh1 strain growth inhibition, hits give high values
Summary of the method: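 Vehicle-normalised growth inhibition of a repair- or checkpoint-altered yeast strain following compound treatment.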

[12] = NCI Yeast Anticancer Drug Screen. Data for the sgs1 strain (AID 173);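 note: 0% = growth of vehicle-only control cultures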; settings: S. cerevisiae sgs1 mutant, hits give high values
Summary of the method: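 Screen format: yeast with repair or checkpoint alterations, compound exposure, growth read relative to vehicle.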

[13] = NCI Yeast Anticancer Drug Screen. Data for the mlh1 rad18 strain (AID 175); settings: S. cerevisiae mlh1 rad18 strain growth inhibition, hits give high values
Summary of the method: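 Vehicle-treated cultures served as the reference for growth inhibition in a yeast strain carrying DNA damage repair alterations exposed to each compound.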

[14] = NCI Yeast Anticancer Drug Screen. Data for the rad18 strain (AID 177); settings: S. cerevisiae rad18 mutant growth inhibition, hits give high values
Summary of the method: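 Test articles were incubated with altered yeast defective in DNA damage repair. Results are given as inhibition of growth versus vehicle.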

[15] = NCI Yeast Anticancer Drug Screen. Data for the wt2 strain (AID 169);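 note: 0% = growth of vehicle-treated yeast cultures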; settings: S. cerevisiae wt2 strain growth inhibition, hits give high values
Summary of the method: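 Inhibition of yeast growth was determined after compound treatment, normalised to controls receiving only vehicle.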

[16] = at 5.0 µM (retest, dose inferred, filed as 0.5)
[17] = at 50.0 µM (retest, dose inferred, filed as 5.0)

Measured: growth inhibition

Cc1c([N+](=O)[O-])oc2ccc3ccccc3c12
active: [2]; at 11.0 µM 79% | [2]; at 33.0 µM 91% | [2]; at 100.0 µM 88% | [4]; [16] 70% | [4]; at 33.0 µM 88% | [4]; [17] 90% | [4]; at 50.0 µM 87% | [4]; at 100.0 µM 92% | [5]; [17] 90% | [5]; at 50.0 µM 94.8% | [5]; at 100.0 µM 91% | [6]; at 3.7 µM 84% | [6]; at 11.0 µM 86% | [6]; at 33.0 µM 96% | [6]; at 100.0 µM 93% | [7]; [16] 76% | [7]; [17] 92% | [7]; at 50.0 µM 84.4% | [9]; [16] 81% | [9]; [17] 96% | [9]; at 50.0 µM 97% | [12]; at 11.0 µM 78% | [12]; at 33.0 µM 86% | [12]; at 100.0 µM 89% | [13]; [16] 82% | [13]; [17] 94% | [13]; at 50.0 µM 95.3% | [14]; at 1.2 µM 95% | [14]; at 3.7 µM 96% | [14]; at 11.0 µM 96% | [14]; at 33.0 µM 95% | [14]; at 100.0 µM 94%
inactive: [1]; at 1.2 µM 2% | [1]; at 3.7 µM 2% | [1]; at 11.0 µM 4% | [1]; at 33.0 µM 11% | [1]; at 100.0 µM 21% | [2]; at 1.2 µM 26% | [2]; at 3.7 µM 50% | [3]; at 1.2 µM -8% | [3]; at 3.7 µM -1% | [3]; at 11.0 µM 3% | [3]; at 33.0 µM 8% | [3]; at 100.0 µM 22% | [4]; at 1.2 µM 26% | [4]; at 3.7 µM 48% | [4]; at 11.0 µM 69% | [5]; at 1.2 µM 6% | [5]; at 3.7 µM 6% | [5]; [16] 18% | [5]; at 11.0 µM 21% | [5]; at 33.0 µM 51% | [6]; at 1.2 µM 43% | [8]; at 1.2 µM -6% | [8]; at 3.7 µM -8% | [8]; at 11.0 µM -6% | [8]; at 33.0 µM 3% | [8]; at 100.0 µM 6% | [10]; at 1.2 µM -11% | [10]; at 3.7 µM -17% | [10]; [16] -66% | [10]; at 11.0 µM -11% | [10]; at 33.0 µM -18% | [10]; [17] -11% | [10]; at 50.0 µM 12.4% | [10]; at 100.0 µM 0% | [11]; at 1.2 µM -1% | [11]; at 3.7 µM 1% | [11]; at 11.0 µM -2% | [11]; at 33.0 µM 15% | [11]; at 100.0 µM 35% | [12]; at 1.2 µM 49% | [12]; at 3.7 µM 69%

C/C(=N\N=C(N)N)C(CN1CCOCC1)C(c1ccccc1)c1c(O)c2ccccc2oc1=O (centres undefined)
active: [4]; [16] 78% | [4]; [17] 78% | [4]; at 50.0 µM 86.5% | [4]; at 100.0 µM 94% | [5]; at 50.0 µM 80.7% | [6]; at 100.0 µM 93% | [7]; [16] 88% | [7]; [17] 88% | [7]; at 50.0 µM 86% | [9]; at 50.0 µM 85.5% | [10]; at 50.0 µM 77.8% | [15]; at 100.0 µM 95% | [11]; at 100.0 µM 96% | [14]; at 100.0 µM 93%
inactive: [1]; at 1.2 µM 2% | [1]; at 3.7 µM -2% | [1]; at 11.0 µM -3% | [1]; at 33.0 µM 3% | [1]; at 100.0 µM 42% | [2]; at 1.2 µM -6% | [2]; at 3.7 µM -3% | [2]; at 11.0 µM -6% | [2]; at 33.0 µM -3% | [2]; at 100.0 µM 10% | [3]; at 1.2 µM 1% | [3]; at 3.7 µM -2% | [3]; at 11.0 µM 0% | [3]; at 33.0 µM 37% | [3]; at 100.0 µM 48% | [4]; at 1.2 µM 3% | [4]; at 3.7 µM 5% | [4]; at 11.0 µM -15% | [4]; at 33.0 µM 21% | [5]; at 1.2 µM 1% | [5]; at 3.7 µM 1% | [5]; [16] 59% | [5]; at 11.0 µM -3% | [5]; at 33.0 µM 8% | [5]; [17] 59% | [5]; at 100.0 µM 51% | [6]; at 1.2 µM 4% | [6]; at 3.7 µM 1% | [6]; at 11.0 µM -2% | [6]; at 33.0 µM 6% | [8]; at 1.2 µM 0% | [8]; at 3.7 µM 7% | [8]; at 11.0 µM 2% | [8]; at 33.0 µM 18% | [8]; at 100.0 µM 48% | [9]; [16] 7% | [9]; [17] 7% | [10]; at 1.2 µM 5% | [10]; at 3.7 µM 4% | [10]; [16] 31% | [10]; at 11.0 µM 18% | [10]; at 33.0 µM 47% | [10]; [17] 31% | [10]; at 100.0 µM 43% | [15]; at 1.2 µM -1% | [15]; at 3.7 µM 0% | [15]; at 11.0 µM 0% | [15]; at 33.0 µM 35% | [11]; at 1.2 µM -2% | [11]; at 3.7 µM -8% | [11]; at 11.0 µM -7% | [11]; at 33.0 µM 40% | [13]; [16] 57% | [13]; [17] 57% | [13]; at 50.0 µM 49.2% | [14]; at 1.2 µM -3% | [14]; at 3.7 µM -9% | [14]; at 11.0 µM -12% | [14]; at 33.0 µM 13%

Cc1c2ccccc2cc2ccccc12
active: [1]; at 33.0 µM 93% | [1]; at 100.0 µM 98% | [2]; at 3.7 µM 84% | [2]; at 11.0 µM 96% | [2]; at 33.0 µM 98% | [2]; at 100.0 µM 98% | [3]; at 11.0 µM 73% | [3]; at 33.0 µM 99% | [3]; at 100.0 µM 99% | [4]; at 11.0 µM 83% | [4]; at 33.0 µM 98% | [4]; [17] 98% | [4]; at 50.0 µM 98.3% | [4]; at 100.0 µM 98% | [5]; at 33.0 µM 99% | [5]; [17] 99% | [5]; at 50.0 µM 98.6% | [5]; at 100.0 µM 99% | [6]; at 33.0 µM 99% | [6]; at 100.0 µM 99% | [7]; [17] 99% | [7]; at 50.0 µM 98.4% | [8]; at 11.0 µM 82% | [8]; at 33.0 µM 99% | [8]; at 100.0 µM 99% | [9]; [17] 99% | [9]; at 50.0 µM 98% | [10]; at 33.0 µM 95% | [10]; [17] 99% | [10]; at 50.0 µM 98.2% | [10]; at 100.0 µM 99% | [15]; at 33.0 µM 98% | [15]; at 100.0 µM 99% | [11]; at 11.0 µM 86% | [11]; at 33.0 µM 99% | [11]; at 100.0 µM 99% | [12]; at 11.0 µM 97% | [12]; at 33.0 µM 99% | [12]; at 100.0 µM 99% | [13]; [17] 99% | [13]; at 50.0 µM 97.8% | [14]; at 11.0 µM 76% | [14]; at 33.0 µM 98% | [14]; at 100.0 µM 98%
inactive: [1]; at 1.2 µM -2% | [1]; at 3.7 µM 1% | [1]; at 11.0 µM 24% | [2]; at 1.2 µM 52% | [3]; at 1.2 µM -2% | [3]; at 3.7 µM 19% | [4]; at 1.2 µM 4% | [4]; at 3.7 µM 36% | [4]; [16] 16% | [5]; at 1.2 µM -2% | [5]; at 3.7 µM 14% | [5]; [16] 35% | [5]; at 11.0 µM 61% | [6]; at 1.2 µM 5% | [6]; at 3.7 µM 21% | [6]; at 11.0 µM 55% | [7]; [16] 34% | [8]; at 1.2 µM 9% | [8]; at 3.7 µM 29% | [9]; [16] 51% | [10]; at 1.2 µM -3% | [10]; at 3.7 µM 7% | [10]; [16] 58% | [10]; at 11.0 µM 49% | [15]; at 1.2 µM -4% | [15]; at 3.7 µM -1% | [15]; at 11.0 µM 63% | [11]; at 1.2 µM 8% | [11]; at 3.7 µM 27% | [12]; at 1.2 µM -14% | [12]; at 3.7 µM 20% | [13]; [16] 65% | [14]; at 1.2 µM 5% | [14]; at 3.7 µM 25%
